Data reported in PubChem BioAssay (Tox21).
Results filed as inconclusive are left out. Active and inactive are the calls of the source. Unless noted, calls follow the shape of the dose curve; as a rule, active = well fitted curve in the direction sought with a large enough effect in the repeat runs; inconclusive = weak or mixed curves; inactive = no such curve, though single readings can be large; an effect the other way counts as inactive or inconclusive.

What was measured:
[1] = qHTS assay to identify small molecule antagonists of the thyroid receptor (TR) signaling pathway - cell viability counter screen (AID 743064); also: nearly all actives have a fitted effect of over 50% in size
How it was run: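 Compounds were tested on GH3.TRE-Luc cells in the presence of T3 at 1 nM final. Following 23.5 h at 37 °C, cell viability was quantified by CellTiter-Fluor.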

[2] = qHTS assay to identify small molecule antagonists of the estrogen receptor alpha (ER-alpha) signaling pathway - cell viability counter screen (AID 743074; calls by dose curve;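 also: HEK293 cells carrying ER-alpha-UAS-bla reporter stimulated with 17beta-estradiol; nearly all actives have a fitted effect of over 45% in size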)
[3] = target: Estrogen receptor (Homo sapiens) (UniProt P03372); assay: qHTS assay to identify small molecule agonists of the estrogen receptor alpha (ER-alpha) signaling pathway using the BG1 cell line (AID 743079); also: nearly all actives have a fitted effect of over 20% in size
[4] = qHTS assay to identify small molecule antagonists of the estrogen receptor alpha (ER-alpha) signaling pathway using the BG1 cell line - cell viability counter screen (AID 743081);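 also: compound given together with 17beta-estradiol as the ER stimulus; series mostly up to about 70 µM; nearly all actives have a fitted effect of over 45% in size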
Aromatase (Homo sapiens) = Aromatase (Homo sapiens) (UniProt P11511); assay: qHTS assay to identify aromatase inhibitors (AID 743083); also: series mostly up to about 70 µM; nearly all actives have a fitted effect of over 55% in size
[5] = qHTS assay to identify aromatase inhibitors - cell viability counter screen (AID 743084);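 also: cells stimulated with testosterone during compound exposure; nearly all actives have a fitted effect of over 55% in size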
[6] = target: Aryl hydrocarbon receptor (Homo sapiens) (UniProt P35869); assay: qHTS assay to identify small molecule that activate the aryl hydrocarbon receptor (AhR) signaling pathway (AID 743085);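 also: HG2L7.5c1 human HepG2 liver cells with stably integrated DRE-driven firefly reporter; series mostly up to about 70 µM; nearly all actives have a fitted effect of over 15% in size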
How it was run: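 24 h compound exposure, 37C, HepG2-derived HG2L7.5c1 cells with DRE-responsive luciferase. Readouts: fluorescence viability, then luminescence at room temperature after 30 min.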

[7] = qHTS assay to identify small molecule that activate the aryl hydrocarbon receptor (AhR) signaling pathway - cell viability counter screen (AID 743086);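 also: HepG2 liver cells carrying the AhR DRE luciferase reporter; series mostly up to about 70 µM; nearly all actives have a fitted effect of over 45% in size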
How it was run: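 HepG2-AhR-luc (HG2L7.5c1) cells, 4000/well, were preincubated 5 h at 37C, exposed to compound in qHTS format for 24 hr at 37C, then given CellTiter-Fluor for 30 min; viability was read as fluorescence in the reporter wells.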

[8] = target: Peroxisome proliferator-activated receptor gamma (Homo sapiens) (UniProt P37231); assay: qHTS assay to identify small molecule agonists of the peroxisome proliferator-activated receptor gamma (PPARg) signaling pathway (AID 743094; active = well fitted activation curve with a large enough effect in the signal ratio in the repeat runs, not every such curve was filed as active; the % refers to the signal ratio)
How it was run: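 Agonism was assessed in a beta-lactamase reporter system, HEK293H cells with a stably integrated UAS-bla construct under PPARg control; the 17 h treatment at 37C preceded a 1 h room-temperature FRET substrate read.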

[9] = qHTS assay to identify small molecule antagonists of the peroxisome proliferator-activated receptor gamma (PPARg) signaling pathway - cell viability counter screen (AID 743194); also: nearly all actives have a fitted effect of over 55% in size
How it was run: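 PPARg-UAS-bla HEK293H cells were plated, rested 5 h at 37 C, then treated with compounds plus rosiglitazone (50 nM final) for 17 h at 37 C; viability was then read by CellTiter-Glo luminescence after 30 min at room temperature.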

[10] = qHTS assay for small molecule agonists of the antioxidant response element (ARE) signaling pathway (AID 743202; active = well fitted activation curve with a large enough effect in the signal ratio in the repeat runs, not every such curve was filed as active; the % refers to the signal ratio)
How it was run: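 Following a 16 h, 37 C exposure of reporter HepG2 cells (ARE-driven beta-lactamase, 2,000 cells/well) to compounds, FRET substrate was applied for 2 h at room temperature and fluorescence intensity recorded.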

[11] = qHTS assay for small molecule agonists of the antioxidant response element (ARE) signaling pathway - cell viability counter screen (AID 743203; calls by dose curve; also: nearly all actives have a fitted effect of over 55% in size)
How it was run: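 ATP content via CellTiter-Glo luminescence served as the viability measure. Cells: ARE-bla HepG2, 2,000 per well. Exposure: 16 hrs, 37C/5% CO2.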

[12] = qHTS assay for small molecule activators of the heat shock response signaling pathway - cell viability counter screen (AID 743209); also: nearly all actives have a fitted effect of over 50% in size
How it was run: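 Compounds dissolved in DMSO were added to overnight-plated HSE-bla HeLa cells and left 5 h at 37 C. Cell viability was quantified by luminescence using CellTiter-Glo.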

[13] = qHTS assay for small molecule activators of the heat shock response signaling pathway (AID 743210; active = well fitted activation curve with a large enough effect in the signal ratio in the repeat runs, with a control signal flat, not every such curve was filed as active; the % refers to the signal ratio; also: series mostly up to about 63 µM)
How it was run: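 Heat shock element–beta-lactamase HeLa reporter cells; qHTS with compounds for 5 h at 37 C; detection by FRET substrate fluorescence after 2.5 h at RT.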

[14] = tested on: thyroid hormone receptor (rat, GH3 cells); assay: qHTS assay to identify small molecule agonists of the thyroid receptor (TR) signaling pathway (AID 743066; calls by dose curve)
[15] = target: Estrogen receptor (Homo sapiens) (UniProt P03372); assay: qHTS assay to identify small molecule antagonists of the estrogen receptor alpha (ER-alpha) signaling pathway (AID 743069; active = well fitted curve in the direction sought with a large enough effect in the signal ratio in the repeat runs, not every such curve was filed as active; the % refers to the signal ratio)
How it was run: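 A 17beta-estradiol challenge was applied right after compound transfer to ER-alpha-UAS-bla HEK293 cells previously kept in charcoal-stripped serum. Plates stood 18 hr at 37C and 5% CO2; fluorescence was read following 2 hr FRET substrate loading at room temperature.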

[16] = target: Estrogen receptor (Homo sapiens) (UniProt P03372); assay: qHTS assay to identify small molecule agonists of the estrogen receptor alpha (ER-alpha) signaling pathway (AID 743075; calls by dose curve;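 also: HEK293 GripTite cells with ER-alpha and UAS-driven beta-lactamase reporter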)
[17] = qHTS assay to identify small molecule antagonists of the estrogen receptor alpha (ER-alpha) signaling pathway using the BG1 cell line (AID 743080; calls by dose curve;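 also: BG1 cells stimulated with 17beta-estradiol alongside compound; series mostly up to about 70 µM; nearly all actives have a fitted effect of over 25% in size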)
How it was run: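 Quantitative HTS on the Tox21 10K library: BG1 cells with endogenous ER-alpha and ERE-luciferase reporter, 17beta-estradiol stimulation, 21.5 h compound exposure, luminescence endpoint with parallel fluorescence cytotoxicity counter-read.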

[18] = target: Peroxisome proliferator-activated receptor gamma (Homo sapiens) (UniProt P37231); assay: qHTS assay to identify small molecule antagonists of the peroxisome proliferator-activated receptor gamma (PPARg) signaling pathway (AID 743191; calls by dose curve; also: series mostly up to about 63 µM; nearly all actives have a fitted effect of over 30% in size)
How it was run: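 GeneBLAzer PPARg UAS-bla HEK293H cells carrying a UAS-driven beta-lactamase reporter were plated at 3000 cells/well, preincubated 5 h at 37C, then given compound for 17 h at 37C; LiveBLAzer B/G FRET substrate was read after 1 h at room temperature.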

Measured: Potency

Peroxisome proliferator-activated receptor gamma (Homo sapiens), sequence (P37231 whole entry, looked up): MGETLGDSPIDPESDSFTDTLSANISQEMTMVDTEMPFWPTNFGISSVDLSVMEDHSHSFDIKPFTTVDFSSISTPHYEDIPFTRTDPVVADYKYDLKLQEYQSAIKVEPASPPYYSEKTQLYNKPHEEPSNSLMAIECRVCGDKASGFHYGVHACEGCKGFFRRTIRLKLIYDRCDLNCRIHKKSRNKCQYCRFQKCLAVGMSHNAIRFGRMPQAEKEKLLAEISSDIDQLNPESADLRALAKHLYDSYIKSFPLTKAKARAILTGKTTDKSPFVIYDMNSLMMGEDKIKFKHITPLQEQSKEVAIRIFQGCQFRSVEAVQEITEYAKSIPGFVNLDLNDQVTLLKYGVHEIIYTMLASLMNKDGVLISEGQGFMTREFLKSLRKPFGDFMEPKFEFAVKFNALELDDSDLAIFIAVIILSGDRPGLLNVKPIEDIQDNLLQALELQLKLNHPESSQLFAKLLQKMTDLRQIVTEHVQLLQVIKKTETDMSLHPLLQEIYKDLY
Estrogen receptor (Homo sapiens), sequence (P03372 whole entry, looked up): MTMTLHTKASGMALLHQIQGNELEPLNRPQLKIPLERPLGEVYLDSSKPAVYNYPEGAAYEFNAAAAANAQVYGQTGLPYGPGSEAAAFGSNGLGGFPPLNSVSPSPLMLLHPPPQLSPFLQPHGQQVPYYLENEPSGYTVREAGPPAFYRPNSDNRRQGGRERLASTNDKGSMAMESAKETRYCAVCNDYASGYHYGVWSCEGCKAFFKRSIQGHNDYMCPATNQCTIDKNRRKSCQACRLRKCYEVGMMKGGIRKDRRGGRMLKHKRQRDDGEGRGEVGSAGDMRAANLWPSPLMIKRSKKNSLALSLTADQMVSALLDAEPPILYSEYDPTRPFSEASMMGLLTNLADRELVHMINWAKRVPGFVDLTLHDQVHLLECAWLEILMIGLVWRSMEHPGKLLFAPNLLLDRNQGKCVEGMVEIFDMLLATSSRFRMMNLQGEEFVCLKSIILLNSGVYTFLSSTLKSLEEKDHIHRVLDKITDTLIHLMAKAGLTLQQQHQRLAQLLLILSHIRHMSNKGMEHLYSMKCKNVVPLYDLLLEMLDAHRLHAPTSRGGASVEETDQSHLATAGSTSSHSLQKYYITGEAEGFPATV
Aryl hydrocarbon receptor (Homo sapiens), sequence (P35869 whole entry, looked up): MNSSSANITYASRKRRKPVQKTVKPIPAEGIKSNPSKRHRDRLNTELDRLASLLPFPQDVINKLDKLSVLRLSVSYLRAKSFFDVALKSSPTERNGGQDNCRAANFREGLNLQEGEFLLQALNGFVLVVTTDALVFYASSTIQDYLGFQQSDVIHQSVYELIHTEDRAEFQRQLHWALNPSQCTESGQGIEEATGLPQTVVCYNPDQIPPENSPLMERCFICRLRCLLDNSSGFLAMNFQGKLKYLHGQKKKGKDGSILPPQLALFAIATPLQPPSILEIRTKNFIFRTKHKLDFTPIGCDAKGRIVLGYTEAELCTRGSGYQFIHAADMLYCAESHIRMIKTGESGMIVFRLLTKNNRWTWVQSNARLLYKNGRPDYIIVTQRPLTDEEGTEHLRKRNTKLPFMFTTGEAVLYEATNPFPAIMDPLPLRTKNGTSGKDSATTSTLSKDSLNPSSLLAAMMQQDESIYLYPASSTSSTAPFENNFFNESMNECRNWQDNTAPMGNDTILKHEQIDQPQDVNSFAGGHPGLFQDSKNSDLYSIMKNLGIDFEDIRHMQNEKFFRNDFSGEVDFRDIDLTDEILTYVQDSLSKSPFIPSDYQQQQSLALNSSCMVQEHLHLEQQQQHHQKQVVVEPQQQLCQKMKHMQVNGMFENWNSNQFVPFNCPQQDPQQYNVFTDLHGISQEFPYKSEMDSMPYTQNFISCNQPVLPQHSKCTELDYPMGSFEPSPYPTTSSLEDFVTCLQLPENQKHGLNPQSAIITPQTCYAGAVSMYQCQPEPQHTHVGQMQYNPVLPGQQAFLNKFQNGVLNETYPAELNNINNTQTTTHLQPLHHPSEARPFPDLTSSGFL
Aromatase (Homo sapiens), sequence (P11511 whole entry, looked up): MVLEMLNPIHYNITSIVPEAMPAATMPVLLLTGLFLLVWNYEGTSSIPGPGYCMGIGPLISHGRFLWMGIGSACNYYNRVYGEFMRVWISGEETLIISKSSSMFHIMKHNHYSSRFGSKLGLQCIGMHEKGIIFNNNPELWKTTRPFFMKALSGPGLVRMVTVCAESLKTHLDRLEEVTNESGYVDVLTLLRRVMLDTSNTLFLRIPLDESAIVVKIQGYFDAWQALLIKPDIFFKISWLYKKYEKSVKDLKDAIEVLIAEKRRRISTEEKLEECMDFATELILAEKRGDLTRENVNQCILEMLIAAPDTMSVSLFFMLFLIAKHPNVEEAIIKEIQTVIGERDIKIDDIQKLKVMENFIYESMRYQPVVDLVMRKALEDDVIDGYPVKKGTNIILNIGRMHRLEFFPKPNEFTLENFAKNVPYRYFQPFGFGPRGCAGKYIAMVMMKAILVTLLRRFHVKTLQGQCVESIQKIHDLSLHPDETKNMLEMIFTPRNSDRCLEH

CCCCCCCCCCCCCCCCCCOCC(O)CO (centres undefined)
not listed: [14] | [15] | [16] | [17] | [18]
inactive: all other assays above

CN(C)N=Nc1ccccc1
inactive: [1] | [14] | [2] | [4] | [7] | [9] | [11] | [12] | [13]

CN1[C@@H]2CC[C@H]1CC(NC(=O)n1c(=O)[nH]c3ccccc31)C2 (some centres undefined)
not listed: [10] | [14]
inactive: all other assays above

NS(=O)(=O)c1cc(C2(O)NC(=O)c3ccccc32)ccc1Cl (centres undefined)
not listed: [3] | [15] | [16] | [17] | [18]
inactive: all other assays above
